The values that follow come from the supplement of paper PMC6555819.

The experiment concerns LXRa homodimer (NR concentration 270 nM). Kind of experiment: PBM binding z-score (relative to random genomic background probes); higher = stronger binding; sequences stand for … in GC…GCGATTGACAGCGTAGAATGAAGG
The method, boiled down:
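Ligand-free nuclear receptor dimers were applied to custom Agilent 4×180K protein-binding microarrays whose double-stranded probes carried direct-repeat seeds, single-nucleotide variants, half-site ablations and random human genomic background sequences in 34-nt variable regions. Incubation lasted 1 h. Binding z-scores were computed against the random background probes from regression-normalized fluorescence.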
For the sequence CCTGCTAGGTCATGGTTAGCTAATCTACAGTATG, the PBM binding z-score is -0.0293.

AATACAGGGTCACTAGGCCAGTGTAGGTACGAAT showed a PBM binding z-score of 1.08.

AGAACGAGGTCAATGAGTTGATAGCACGGGTGGC gave a PBM binding z-score of 0.873.

TCTAGCAGGCCAGAGGGTCACTCTAGAGGTACGG showed a PBM binding z-score of -0.632.

The sequence CCTATTAGTTGACTATAAGGGCAACCGAAGCTCG registered a PBM binding z-score of 0.0612.

For ATCTCTAGGTAAAGATAGTTCAGTGCATGCAAAT, the PBM binding z-score was 0.693.

Sequence CCTCGGCGGACAACAGGAGGTCAGAGCTGCCAGA yielded a PBM binding z-score of 1.67.

AGAATGAGGGTAAGATCAGGGAAACAGAATACAT: the PBM binding z-score came out at 0.147.

Sequence TCTATTTGTTGAAGGGCAACCGACGAGTCCGTTT returned a PBM binding z-score of 0.754.

Turning to CGTCCAAGGTCAATACTAGGTCAGTGAAAGCATT, the PBM binding z-score came out at 3.65.

The sequence GCTACTGGGGCATCAGCAGGTTACCATAACTTAA registered a PBM binding z-score of -0.19.

Sequence CCTCCAAGGTCAGCAGGTCAGTGAAAGCGACGTG yielded a PBM binding z-score of 0.385.

For CCGACTGGGGCAGAAAGGTTACCATTCCATCCGG, the PBM binding z-score was -0.165.

In the case of CCTACTTGGTCAAGGTCACACACGCTATAGGTAC, the PBM binding z-score was 2.32.

CCTGCTAGGTGAATGGTCAGCTAAAGCAGCTCGC: the PBM binding z-score is -0.807.

TCTTGTAGATCAAAAGTTAAGAAAGCCGAAGCCT had a PBM binding z-score of -0.368.

The sequence CCTTACGGGTCACGCCAGGTTATAGCATCGGAGT registered a PBM binding z-score of 0.573.

GCGACTGGGGCAAAGCAGGTTAACATAAGGTTGG had a PBM binding z-score of -0.346.

As for GCGACTGCGGCAAAGCAGGTTACCATAAGGTTGG, the PBM binding z-score is -0.713.

Consider TAGCCTAGGTCAGATCGGGCCAATATACGCTATA, for which the PBM binding z-score was 0.0992.

AGAACGAGGGCACGTTGAGTTGATAGCAGAGTAG yielded a PBM binding z-score of -0.372.

ACAAGCAGGCCAAGTTTGGGTCACTCAAACAAAG displayed a PBM binding z-score of -0.641.

In turn, ATCTCTAGGTAACAAGTTCAGTGAAAGAGAGGAC showed a PBM binding z-score of 0.507.

In turn, ACTTACGGGTCATCGAGGTTATAGCACGCGTATA registered a PBM binding z-score of 0.924.

Consider CCGACTGGGGCAGAAAGGCTACCATACCATCCGG, for which the PBM binding z-score is -0.431.

ACTTGCAGGCCAAGTTTGGGTCACTCAAACAAAG came in with a PBM binding z-score of -0.189.

As for AGAACGAGGGCAATGAGTTGTTAGCACGGGTGGC, the PBM binding z-score was -0.446.

Take CCTTACGGGTCAAGGTTATAGGACGGGTGGTACG: the PBM binding z-score stood at 0.302.

For CCTTACAGGTCACTCCAGGTTATAGCATCGGAGT, the PBM binding z-score amounted to 5.05.

For the sequence TCTACTAGGTCAGTTGGTCAGCTAACGAGCTGCC, the PBM binding z-score is -0.0574.

TAGCCTAGGTGAGATCGGGCCAGTATACGCTATA registered a PBM binding z-score of -0.692.

Turning to TGTCAAAGTTCAAAGGTAACGGAAGTATCCACAC, the PBM binding z-score is 4.4.

As for TCATAAAGGTAAAGGTGAAAGTCGAACGATATGA, the PBM binding z-score is -0.143.

Turning to ACCGAAAGGTCGAGGTGAGTATAGAGAAAGGGAA, the PBM binding z-score is -0.000757.

GATACAGGCTCAAGGCCAGAGTACGCGTATTGAT displayed a PBM binding z-score of -0.571.

Consider TCTTGTAGATCAAGCAGGTTAAGACAGCCTGAGT, for which the PBM binding z-score was -0.132.

For TCGAGTAGGTTACCAATGGAGCATTCAGCTTTCT, the PBM binding z-score was -0.758.

Sequence TTACCAAGGTGCGCTGAGGTCGTTGATCCAACTC yielded a PBM binding z-score of 0.0298.

Take TAGCCGAGGTCAGATCGGGCCAGTATACGCTATA: the PBM binding z-score was found to be 0.00263.
